Results on three compounds are retold here after PubChem BioAssay (EPA / NIEHS).

The structures appear in SMILES notation. Calls of active or inactive are those of the source. Rule for the calls: active = hit-call score of the fitted dose curve at least 0.9, where 1 is the maximum; inactive = score below 0.9.

Assay [1] can be described thus: ATG_CRE_CIS: Attagene CIS-FACTORIAL HepG2 Assay for human cAMP Responsive Element (CRE) binding protein 3 (AID 2282926). To be noted: HepG2 CRE cis-reporter, Attagene multiplexed mRNA; actives raise or lower the signal. The gist of the method:
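Capillary electrophoresis of 6-FAM-labelled, HpaI-digested PCR products quantified reporter transcripts. These came from HepG2 transiently transfected with cis-element reporters and exposed to test chemicals for 24 hours, with DMSO defining baseline activity.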

Assay [2] concerns the target CCAAT/enhancer-binding protein beta (Homo sapiens) (UniProt P17676). The experiment in a line: ATG_C_EBP_CIS: Attagene CIS-FACTORIAL HepG2 Assay for human CCAAT/Enhancer Binding Protein (C/EBP) beta (AID 2282927). The conditions noted are these: HepG2 Attagene cis-factorial transcription factor reporter; actives raise or lower the signal. The method, boiled down: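 Endogenous transcription factor activity in human liver HepG2 cells is inferred from induction of a CEBPB-linked reporter mRNA. Exposure lasts 24 h; activity is fitted in both directions relative to DMSO.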

The nature of assay [3]: ATG_CMV_CIS: Attagene CIS-FACTORIAL HepG2 Assay for human CMV (Internal Marker) (AID 2282928).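 Note: endpoint acts as a background internal control marker rather than a target.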 The conditions noted are these: HepG2 CMV promoter reporter, transcription factor profiling; actives raise or lower the signal. The gist of the method: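 24 h chemical treatment, HepG2 with transient multi-reporter transfection; RNA → oligo(dT) RT → PCR → 6-FAM extension → HpaI digest → CE fluorescence. Bidirectional fit, DMSO negative control.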

Assay [4] can be described thus: ATG_DR4_LXR_CIS: Attagene CIS-FACTORIAL HepG2 Assay for human Liver X Receptor (LXR), DR4 submotif (AID 2282929). The conditions noted are these: HepG2 Attagene DR4 cis-reporter, mRNA transcription; actives raise or lower the signal. The method, boiled down: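 Cells were transfected with multiple reporter transcription units, exposed to chemicals for 24 hours, then lysed for RNA. Reporter mRNA induction was measured by RT-PCR with capillary electrophoresis detection and fitted in both directions relative to DMSO.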

The target in assay [5] is Aryl hydrocarbon receptor (Homo sapiens) (UniProt P35869). The experiment in a line: ATG_Ahr_CIS: Attagene CIS-FACTORIAL HepG2 Assay for human Aryl Hydrocarbon Receptor (Ahr) (AID 2282930). To be noted: HepG2 AhR cis-factorial reporter transcription; actives raise or lower the signal. The gist of the method:
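Transient MRTU transfection of HepG2 → 24 h compound exposure → total RNA, oligo(dT) RT → PCR, 6-FAM extension, HpaI cut → CE fluorescence. DMSO = baseline; bidirectional curve fit.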

Assay [6] is described as follows: ATG_AP_1_CIS: Attagene CIS-FACTORIAL HepG2 Assay for human Activator Protein 1 (AP-1) (AID 2282931). The conditions noted are these: HepG2 Attagene cis-factorial AP-1 reporter mRNA; actives raise or lower the signal. The gist of the method: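 Endogenous transcription-factor activity in human HepG2 liver cells is read through a cis-promoter reporter transcript, sampled 24 h after dosing. Detection uses RT-PCR with capillary electrophoresis; values come from bidirectional fitting relative to DMSO.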

Assay [7] can be described thus: ATG_AP_2_CIS: Attagene CIS-FACTORIAL HepG2 Assay for human Activator Protein 2 (AP-2) (AID 2282932). To be noted: HepG2 AP-2 cis-reporter, Attagene transcription factor profiling; actives raise or lower the signal. The gist of the method:
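Transiently transfected HepG2 cells are exposed to chemical for 24 h. Reporter transcripts are then measured as fluorescence following RT-PCR and capillary separation, and gain- or loss-of-signal is fitted relative to DMSO.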

A short description of assay [8]: ATG_BRE_CIS: Attagene CIS-FACTORIAL HepG2 Assay for human Bone Morphogenetic Protein (BMP) Response Element (BRE) (AID 2282933). To be noted: HepG2 BMP response element reporter, Attagene transcription factor profiling; actives raise or lower the signal. The gist of the method:
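Fluorescence-labelled reporter cDNA fragments, separated by capillary electrophoresis, gave the signal for this component of a 52-readout multiplex. HepG2 cells were transfected, exposed to chemicals for 24 h, and compared with DMSO using bidirectional fitting.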

The target in assay [9] is Transcription factor E2F1 (Homo sapiens) (UniProt Q01094). Briefly: ATG_E2F_CIS: Attagene CIS-FACTORIAL HepG2 Assay for human E2F Transcription Factor 1 (AID 2282935). The conditions noted are these: HepG2 Attagene cis-reporter, E2F reporter RNA transcripts; actives raise or lower the signal. The method, boiled down:
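Fluorescent RT-PCR products, digested with HpaI for 2 h at 37 C, are separated by capillary electrophoresis. Source RNA comes from transfected HepG2 cultures treated for 24 h.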

Assay [10] can be described thus: ATG_E_Box_CIS: Attagene CIS-FACTORIAL HepG2 Assay for human Enhancer Box (E-box) (AID 2282936). To be noted: HepG2 E-box cis-reporter transcription, actives raise or lower the signal. The gist of the method:
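Fluorescent reporter fragments separated by capillary electrophoresis gave the signal; mRNA came from HepG2 cells transfected with cis-element reporters and treated 24 h. Curves fitted bidirectionally relative to DMSO controls.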

A short description of assay [11]: ATG_M_61_CIS: Attagene CIS-FACTORIAL HepG2 Assay for M61 Transcription Factor (Internal Marker) (AID 2282937). To be noted: HepG2 Attagene CIS-FACTORIAL M61 internal marker reporter; actives raise or lower the signal. The gist of the method:
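Cells were transfected with reporter units under cis-regulatory promoters, treated with chemicals for 24 h, then lysed for RNA. Reporter transcripts were quantified by RT-PCR and capillary electrophoresis, and activity was fitted bidirectionally against DMSO.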

Assay [12] is described as follows: ATG_EGR_CIS: Attagene CIS-FACTORIAL HepG2 Assay for human Early Growth Response 1 (EGR1) (AID 2282938). The conditions noted are these: HepG2 Attagene CIS-FACTORIAL EGR reporter mRNA; actives raise or lower the signal. The gist of the method:
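Endogenous TF activity in HepG2 liver cells was gauged through cis-promoter reporter constructs transiently transfected. After 24 h dosing, reporter mRNA was quantified by RT-PCR and capillary electrophoresis, and curves fitted in both directions versus DMSO.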

A short description of assay [13]: ATG_M_19_CIS: Attagene CIS-FACTORIAL HepG2 Assay for M19 Transcription Factor (Internal Marker) (AID 2282939). The conditions noted are these: HepG2 Attagene CIS-FACTORIAL M19 internal marker reporter; actives raise or lower the signal. The gist of the method:
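HepG2, MRTU transient transfection, 24 h dosing. Total RNA → RT-PCR → 6-FAM primer extension → HpaI digest → CE fluorescence. Bidirectional curve fit, DMSO negative control.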

Assay [14] in a line: ATG_ERE_CIS: Attagene CIS-FACTORIAL HepG2 Assay for Estrogen Response Element (ERE) (AID 2282940). To be noted: HepG2 ERE cis-reporter, Attagene RNA transcript; actives raise or lower the signal. The method, boiled down:
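After a 24 h chemical treatment, RNA from reporter-transfected HepG2 cells is reverse-transcribed, PCR-amplified and fluorescently labelled. Fragments separated by capillary electrophoresis give reporter signal; DMSO serves as negative control.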

A short description of assay [15]: ATG_Ets_CIS: Attagene CIS-FACTORIAL HepG2 Assay for human Erythroblast Transformation Specific (ETS) (AID 2282941). To be noted: HepG2 ETS cis-reporter transcription, actives raise or lower the signal. The gist of the method:
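Cis-regulated reporter mRNA induction in HepG2 (transient transfection), 24 h exposure, RT-PCR plus capillary electrophoresis detection; DMSO serves as negative control and baseline.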

The target of assay [16] is Hepatocyte nuclear factor 3-beta (Homo sapiens) (UniProt Q9Y261). Briefly: ATG_FoxA2_CIS: Attagene CIS-FACTORIAL HepG2 Assay for human Forkhead box A2 (FOXA2) (AID 2282942). To be noted: HepG2 cis-reporter transcription factor activity, 24 h; actives raise or lower the signal. The method, boiled down: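 Endogenous transcription factor activity was read in HepG2 cells carrying transiently transfected cis-promoter reporter units. After 24 h dosing, reporter mRNA was quantified by RT-PCR and capillary electrophoresis, and values fitted bidirectionally versus DMSO.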
Hepatocyte nuclear factor 3-beta (Homo sapiens), sequence (Q9Y261 whole entry, looked up): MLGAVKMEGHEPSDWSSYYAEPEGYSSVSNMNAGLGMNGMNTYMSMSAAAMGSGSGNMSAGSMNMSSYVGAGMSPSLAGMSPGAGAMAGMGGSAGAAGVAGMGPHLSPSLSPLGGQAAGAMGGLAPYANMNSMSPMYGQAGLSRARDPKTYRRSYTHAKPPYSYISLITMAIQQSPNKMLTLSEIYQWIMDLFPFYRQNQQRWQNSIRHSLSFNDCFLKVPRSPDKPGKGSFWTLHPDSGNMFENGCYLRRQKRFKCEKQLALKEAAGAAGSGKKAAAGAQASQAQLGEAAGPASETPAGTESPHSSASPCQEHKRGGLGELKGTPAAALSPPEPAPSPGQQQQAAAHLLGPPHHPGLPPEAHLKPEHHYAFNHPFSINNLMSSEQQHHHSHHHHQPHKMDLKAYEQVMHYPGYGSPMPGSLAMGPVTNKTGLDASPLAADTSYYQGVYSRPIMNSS

Assay [17] in a line: ATG_FoxO_CIS: Attagene CIS-FACTORIAL HepG2 Assay for human Forkhead box O (FoxO) (AID 2282943). To be noted: HepG2 Attagene cis-reporter, FoxO element, mRNA; actives raise or lower the signal. The method, boiled down: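 HepG2, transient MRTU transfection (cis element, endogenous TFs). Dose 24 h. TriZol RNA → oligo(dT) RT → PCR → 6-FAM primer extension → HpaI cut → CE. Gain/loss vs DMSO.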

Assay [18] can be described thus: ATG_GATA_CIS: Attagene CIS-FACTORIAL HepG2 Assay for human GATA Binding Protein (AID 2282944). To be noted: HepG2 GATA cis-element reporter, Attagene multiplex mRNA; actives raise or lower the signal. The gist of the method:
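Cells: HepG2, transiently transfected with cis-regulated reporter transcription units. Exposure: 24 h. Detection: RT-PCR plus capillary electrophoresis of FAM-labeled fragments. Analysis: bidirectional, DMSO as baseline.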

Assay [19] is described as follows: ATG_GLI_CIS: Attagene CIS-FACTORIAL HepG2 Assay for human Zinc Finger Protein GLI1 (AID 2282945). To be noted: HepG2, Attagene cis-factorial reporter mRNA, GLI element; actives raise or lower the signal. The gist of the method:
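Bidirectional curve fits relative to DMSO, using reporter mRNA levels from RT-PCR plus capillary electrophoresis. Cells were HepG2 transiently carrying cis-regulated reporter constructs, harvested 24 h after dosing.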

The target of assay [20] is Bile acid receptor (Homo sapiens) (UniProt Q96RI1). The experiment in a line: ATG_IR1_CIS: Attagene CIS-FACTORIAL HepG2 Assay for human Nuclear Receptor Subfamily 1 Group H Member 4 (NR1H4), IR1 submotif (AID 2282946). The conditions noted are these: IR1 reporter transcription, actives raise or lower the signal. The gist of the method:
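HepG2 cells transiently transfected with multiplexed cis-element reporter units read endogenous transcription factor activity. After 24 h compound exposure, reporter mRNA was quantified by RT-PCR, fluorescent labelling, HpaI digestion and capillary electrophoresis; bidirectional fitting versus DMSO baseline.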

CCAAT/enhancer-binding protein beta (Homo sapiens), sequence (P17676 whole entry, looked up): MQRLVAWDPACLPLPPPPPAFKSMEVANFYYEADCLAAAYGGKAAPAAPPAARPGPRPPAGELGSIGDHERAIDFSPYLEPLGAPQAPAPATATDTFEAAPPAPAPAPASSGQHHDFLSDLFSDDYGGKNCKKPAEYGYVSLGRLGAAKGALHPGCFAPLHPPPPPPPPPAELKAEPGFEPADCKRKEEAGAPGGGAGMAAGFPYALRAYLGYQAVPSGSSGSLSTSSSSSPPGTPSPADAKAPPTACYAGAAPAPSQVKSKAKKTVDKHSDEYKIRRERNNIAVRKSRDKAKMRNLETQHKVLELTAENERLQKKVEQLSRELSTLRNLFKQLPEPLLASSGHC
Transcription factor E2F1 (Homo sapiens), sequence (Q01094 whole entry, looked up): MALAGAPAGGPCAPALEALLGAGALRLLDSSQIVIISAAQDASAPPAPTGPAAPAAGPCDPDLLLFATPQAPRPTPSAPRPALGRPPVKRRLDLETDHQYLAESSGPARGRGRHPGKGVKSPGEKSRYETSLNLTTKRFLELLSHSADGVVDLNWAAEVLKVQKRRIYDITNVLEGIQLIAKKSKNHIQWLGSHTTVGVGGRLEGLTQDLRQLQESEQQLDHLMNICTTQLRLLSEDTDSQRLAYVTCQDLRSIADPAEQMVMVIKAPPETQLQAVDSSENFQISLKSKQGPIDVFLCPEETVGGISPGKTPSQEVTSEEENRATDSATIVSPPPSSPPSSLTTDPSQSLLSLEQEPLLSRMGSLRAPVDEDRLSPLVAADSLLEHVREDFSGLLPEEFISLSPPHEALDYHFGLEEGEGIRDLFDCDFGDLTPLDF
Aryl hydrocarbon receptor (Homo sapiens), sequence (P35869 whole entry, looked up): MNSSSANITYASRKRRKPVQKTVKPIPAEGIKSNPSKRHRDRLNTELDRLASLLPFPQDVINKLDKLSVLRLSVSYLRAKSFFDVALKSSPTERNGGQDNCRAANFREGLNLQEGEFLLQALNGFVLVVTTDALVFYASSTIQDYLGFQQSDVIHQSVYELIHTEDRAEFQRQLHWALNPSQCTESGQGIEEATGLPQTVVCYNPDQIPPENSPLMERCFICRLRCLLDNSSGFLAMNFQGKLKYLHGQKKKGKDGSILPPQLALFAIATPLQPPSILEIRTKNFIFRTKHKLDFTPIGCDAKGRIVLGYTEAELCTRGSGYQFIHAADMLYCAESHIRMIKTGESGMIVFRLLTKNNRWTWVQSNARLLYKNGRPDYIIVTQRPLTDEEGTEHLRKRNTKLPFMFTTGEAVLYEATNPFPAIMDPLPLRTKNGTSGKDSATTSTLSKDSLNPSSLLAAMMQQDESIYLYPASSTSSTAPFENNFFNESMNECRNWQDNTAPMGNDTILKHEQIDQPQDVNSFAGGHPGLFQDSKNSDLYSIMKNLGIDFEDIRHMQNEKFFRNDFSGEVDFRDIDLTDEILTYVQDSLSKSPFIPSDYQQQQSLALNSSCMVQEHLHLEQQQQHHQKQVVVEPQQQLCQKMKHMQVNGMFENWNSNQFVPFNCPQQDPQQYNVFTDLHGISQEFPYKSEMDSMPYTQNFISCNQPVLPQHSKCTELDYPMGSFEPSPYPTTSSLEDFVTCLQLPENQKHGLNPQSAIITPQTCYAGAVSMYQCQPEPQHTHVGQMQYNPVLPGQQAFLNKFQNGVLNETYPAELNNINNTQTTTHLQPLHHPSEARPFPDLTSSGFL
Bile acid receptor (Homo sapiens), sequence (Q96RI1 whole entry, looked up): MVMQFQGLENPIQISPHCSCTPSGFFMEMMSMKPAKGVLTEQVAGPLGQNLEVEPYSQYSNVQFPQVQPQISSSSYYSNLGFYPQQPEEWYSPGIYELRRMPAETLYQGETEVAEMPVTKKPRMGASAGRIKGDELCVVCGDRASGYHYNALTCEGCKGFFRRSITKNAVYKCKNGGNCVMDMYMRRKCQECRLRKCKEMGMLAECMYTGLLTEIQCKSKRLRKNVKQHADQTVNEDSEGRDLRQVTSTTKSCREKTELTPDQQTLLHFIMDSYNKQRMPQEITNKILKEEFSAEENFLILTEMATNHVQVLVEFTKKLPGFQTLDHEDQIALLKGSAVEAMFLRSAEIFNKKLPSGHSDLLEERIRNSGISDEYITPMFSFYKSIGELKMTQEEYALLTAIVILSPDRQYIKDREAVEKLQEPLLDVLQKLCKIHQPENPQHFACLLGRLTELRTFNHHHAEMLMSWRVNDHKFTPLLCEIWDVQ

One may read the AC50 as the midpoint of the concentration-response curve, whichever way the signal moves. Take `CS(=O)(=O)c1ccc([C@@H](C[C@H]2CCC(=O)C2)C(=O)Nc2cnccn2)cc1Cl`: the call in assay [1], in assay [2], in [3], in assay [4], in assay [5] and in [6] was inactive. Also, the call in assay [7], in [8], in [9], in [10], in [11] and in assay [12] was inactive. The call in assay [13], in assay [15], in assay [16], in assay [17], in [18] and in assay [19] was inactive. In [14], the half-maximal activity concentration (AC50) is 45.5 µM (active).

In the case of `Cc1ccc(-c2cc(C(F)(F)F)nn2-c2ccc(S(N)(=O)=O)cc2)cc1`, the compound was called inactive in assay [1], in assay [2], in assay [3], in [5], in [6] and in assay [7]. For the same compound, the outcome in [8], in assay [9], in assay [10], in assay [11], in assay [12] and in [13] was inactive. In addition, the outcome in assay [14], in assay [15], in assay [16], in [17], in assay [18] and in assay [19] was inactive. Besides, the AC50 in assay [4] is 14.4 µM (active).

With `O=C(O)c1[nH]n(-c2ccc(S(=O)(=O)O)cc2)c(=O)c1N=Nc1ccc(S(=O)(=O)O)cc1`, the compound was classed as inactive in assay [1], in [2], in [3], in [4], in assay [6] and in [7]. The outcome in assay [8], in [9], in assay [10], in assay [11], in assay [12] and in [13] was inactive. Further, the call in assay [14], in [15], in assay [16], in assay [17], in assay [18] and in assay [19] was inactive. The compound was called inactive in assay [20]. For the same compound, the concentration at half-maximal activity (AC50) in [5] is 58.7 µM (active).
